Laboratory results as given in the supplement of paper PMC6555819.

What follows are sequences tested on RARa:RXR (NR concentration 270 nM, RXRa partner concentration 90 nM) (assay: PBM binding z-score (relative to random genomic background probes); higher = stronger binding; sequences stand for … in GC…GCGATTGACAGCGTAGAATGAAGG).
How it was run: (§1)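 Each nuclear receptor dimer, without ligand, was incubated for 1 h on custom Agilent 4×180K protein-binding microarrays. Binding was detected with antibodies against each partner (one per run), and scanned fluorescence was regression-normalized. The binding z-scores are referenced to random human genomic background probes.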
For CGTCCAAGGTCAAAGGTCAGGGAAGAGATGACGG, the PBM binding z-score was 8.27.
With TAGCCTAGGTTATGCGGGCCAGTATAGTGTCGGC the PBM binding z-score was -0.208.
With CCTACTGGGCCAAAAAGGCCATTGATGCCGATAA the PBM binding z-score was -0.0899.
Work on CGAACTAGGTCAAAGGCCAGTGAAAGGCGACGTA yielded a PBM binding z-score of 3.18.
Sequence ATCTCTAGGTTAAAGTTCAGTGAATCCCGAGGAT has a PBM binding z-score of 3.99.
CCGACTGGGGCAAAGGTTACGATACTCAGTACGA showed a PBM binding z-score of 4.39.
ACTCGGAGGACAGAGGTCAGAGCTACGCCAGTGA showed a PBM binding z-score of 3.9.
For CAATCTAGGTCACAGAGGTCAAAGTCCGTGCGTA, the PBM binding z-score was 7.89.
With CATACACGGTCAGCTAGGCCAGAGTAGGGACGGC the PBM binding z-score was -0.295.
For GCTTCCGGGTCAAAGGTTATAGCATGAATAGAAT, the PBM binding z-score was 8.48.
TCAGATAGGTAAAGGTGAAAGTCGAACGATATGA gave a PBM binding z-score of 1.75.
ATATGTAGGTCAGGGTCATTCAGAAAGTAGGGAA showed a PBM binding z-score of 5.05.
Work on CTAACTAGGTCACCGGAAGGTCAAAGTCCGCATG yielded a PBM binding z-score of 7.24.
In the case of CGTCCAAGGTCAGCAGGTGAGTGAAAGCGACGTG, the PBM binding z-score is reported as 3.32.
TCATATAGGTAATAAAGGTGAAAGTCGGCATCTA showed a PBM binding z-score of 2.02.
CAAAATAGGTCAAGGTCAAAGTCGGTTTGTGCCA gave a PBM binding z-score of 5.42.
For CGTCCAAGGTCAGCAGGTCAGAGAAAGCGACGTG, the PBM binding z-score was 5.74.
CGTCCAAGGTCAAAGGTCACTGAAGAGATGACGG gave a PBM binding z-score of 9.
For TCTAGTTGGTCACGGAGGTCACACGCGACGGGTA, the PBM binding z-score was 4.54.
TCATATAGGTTAAAGGTGAAAGTCGGTGTGGTAA was tested, and the PBM binding z-score was 6.33.
CAAACTAGGTCACGAGGTCAAAGTCCGCTTCCCG was tested, and the PBM binding z-score was 6.91.
Sequence CCTACTGGGCCAAGGTCTTTGATCAGTCAAAGCA has a PBM binding z-score of -0.344.
In the case of CGTCCAAGGTCAATGCTAGCTCAGTGAAAGCATT, the PBM binding z-score is reported as 3.92.
For AGTCAAATTTCACTAGGTAACGTAAGATTCAGCT, the PBM binding z-score was 0.0458.
In the case of AGAATGGGGTTAAGATCAGGGAAACAGAATACAT, the PBM binding z-score is reported as 3.46.
For TCATATAGGTAATCAGGTGAAAGTCCGTAAGTTA, the PBM binding z-score was 1.14.
Sequence CGTCCAAGGTCAAGGTCACTGAAAGAGACTCGAA has a PBM binding z-score of 6.16.
CGTCCAAGCTCAGCAGGTCAGTGAAAGCGACGTG was tested, and the PBM binding z-score was 0.234.
CGAACTAGGTCAAAGGACACTGAAAGGCGACGTA showed a PBM binding z-score of 2.85.

Each sequence was assayed on RARa homodimer (NR concentration 270 nM) in the same assay as above.
How it was run: as §1
TATACAGGGTCAAAGGGCAGAGTACGAATGTCGA showed a PBM binding z-score of 1.6.
CGTCCAAGGTCAAAGGTCAGGGAAGAGATGACGG gave a PBM binding z-score of 2.57.
In the case of CAAACTAGGTCACCGGAAGGTCAAAGTTCGCATG, the PBM binding z-score is reported as 3.06.
Sequence TAGCCTAGGTTATGCGGGCCAGTATAGTGTCGGC has a PBM binding z-score of -1.25.
In the case of CCTACTGGGCCAAAAAGGCCATTGATGCCGATAA, the PBM binding z-score is reported as -0.317.
CGAACTAGGTCAAAGGCCAGTGAAAGGCGACGTA showed a PBM binding z-score of -0.426.
ATCTCTAGGTTAAAGTTCAGTGAATCCCGAGGAT gave a PBM binding z-score of 1.65.
CCGACTGGGGCAAAGGTTACGATACTCAGTACGA gave a PBM binding z-score of -0.413.
ACTCGGAGGACAGAGGTCAGAGCTACGCCAGTGA showed a PBM binding z-score of 0.568.
Sequence CAAACTAGGTCACAGAGGTCAAAGTTCGTGCGTA has a PBM binding z-score of 3.28.
Work on CCAGACAGGTGAAAGGTCACTCAGTCTGGTACGC yielded a PBM binding z-score of 1.75.
Work on CAATCTAGGTCACAGAGGTCAAAGTCCGTGCGTA yielded a PBM binding z-score of 3.61.
ACTAGCAGGTCAAGGGTCACTCAAGATTAGTCCG was tested, and the PBM binding z-score was 1.38.
CATACACGGTCAGCTAGGCCAGAGTAGGGACGGC was tested, and the PBM binding z-score was 0.385.
GCTTCCGGGTCAAAGGTTATAGCATGAATAGAAT gave a PBM binding z-score of 0.795.
Sequence TCAGATAGGTAAAGGTGAAAGTCGAACGATATGA has a PBM binding z-score of 0.371.
ATATGTAGGTCAGGGTCATTCAGAAAGTAGGGAA was tested, and the PBM binding z-score was 2.85.
In the case of CTAACTAGGTCACCGGAAGGTCAAAGTCCGCATG, the PBM binding z-score is reported as 1.84.
CGTCCAAGGTCAGCAGGTGAGTGAAAGCGACGTG showed a PBM binding z-score of 0.593.
For TCTAGTAGGTCACGGAGGTCACACACGACGGGTA, the PBM binding z-score was 1.12.
TCATATAGGTAATAAAGGTGAAAGTCGGCATCTA gave a PBM binding z-score of 1.77.
CAAAATAGGTCAAGGTCAAAGTCGGTTTGTGCCA was tested, and the PBM binding z-score was 1.28.
Work on CGTCCAAGGTCAGCAGGTCAGAGAAAGCGACGTG yielded a PBM binding z-score of 2.67.
CGTCCAAGGTCAAAGGTCACTGAAGAGATGACGG was tested, and the PBM binding z-score was 3.47.
TCTAGTTGGTCACGGAGGTCACACGCGACGGGTA was tested, and the PBM binding z-score was 1.78.
With TCATATAGGTTAAAGGTGAAAGTCGGTGTGGTAA the PBM binding z-score was 2.29.
Sequence CAAACTAGGTCACGAGGTCAAAGTCCGCTTCCCG has a PBM binding z-score of 1.34.
CCTACTGGGCCAAGGTCTTTGATCAGTCAAAGCA gave a PBM binding z-score of -0.879.
CGTCCAAGGTCAATGCTAGCTCAGTGAAAGCATT showed a PBM binding z-score of 0.334.
For CCTAGTGGGCCAAAGGTCATTGATTCCAATGCTC, the PBM binding z-score was 3.01.
Sequence CCTGCTAGGTCAAGGGTCAGCTAAAGCAGCTCGC has a PBM binding z-score of 0.368.
For AGTCAAATTTCACTAGGTAACGTAAGATTCAGCT, the PBM binding z-score was 1.44.
Sequence ACTCGGAGGGCAAAGGTCAGAGCTACGCCAGTGA has a PBM binding z-score of 0.823.
GATACAGGGTCAGCTAGAGGTCAGAGTATGGAAA gave a PBM binding z-score of 1.59.
Work on AGAATGGGGTTAAGATCAGGGAAACAGAATACAT yielded a PBM binding z-score of 1.79.
For TCATATAGGTAATCAGGTGAAAGTCCGTAAGTTA, the PBM binding z-score was 1.28.
CGTCCAAGGTCAAGGTCACTGAAAGAGACTCGAA showed a PBM binding z-score of 1.64.
In the case of CGTCCAAGCTCAGCAGGTCAGTGAAAGCGACGTG, the PBM binding z-score is reported as -0.706.
CGAACTAGGTCAAAGGACACTGAAAGGCGACGTA was tested, and the PBM binding z-score was 0.514.
